Among the data in PubChem BioAssay (NCI) are growth values, retold here.

“And” between values parts separate entries of the source, which are not always exact repeats. Identical values can stand only once. The panel holds about 83,000 compounds, 20% with a hit somewhere; the sample as a whole holds those more often.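 The endpoint reported here, percent growth, reads 100 for growth as untreated, 0 for no net growth and -100 for all cells dead.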 Unmarked numbers belong to inactive results. The source made the active and inactive calls. How the source made its calls: active means growth percent below 10; inactive means the rest.

This experiment has as its system MDA-MB-468 breast. Kind of experiment: NCI-60 one-dose screen, 48 h (100 = growth as untreated, 0 = no growth, -100 = all killed). The conditions noted are these: 10 µM unless noted.

On to `Nc1ncnc2n[nH]nc12`, for which the growth is 51.6%. Under `O=C(O)c1cc([N+](=O)[O-])cc([N+](=O)[O-])c1` stands 103%; under `Nc1nnnc2nc[nH]c12`, -11.9% (active). Under `Oc1cccc2cccnc12` stands 25% and 96.3% and 106%; under `O=[N+]([O-])c1ccc(F)c([N+](=O)[O-])c1F`, 98.6%; under `COc1ccc2c(c1)C1(C)CCN(C)CC(C1)C2O` (stereo not drawn), 101%.

On to `CC[C@]12C=CCN3CC[C@]4(C(=C(C(=O)OC)C1)Nc1cc(OC)c(OC(C)=O)cc14)[C@@H]32`, for which the growth was 50.3%. Under `COc1ccc(C(c2ccc(OC)cc2)C(Cl)(Cl)Cl)cc1` stands 18%; under `COC[CH2][Hg][C]#[C][Hg][CH2]COC`, 110%. Under `CC1=C(CCCOC(=O)CN)C2=C(C)C3(CC3)[C@@](C)(O)C(=O)C2=C1` stands 20.2%. Under `C[C@]12CC[C@H]3[C@@H](CC4SC(N)=NC45C/C(=N/NC(N)=O)CC[C@]35C)[C@@H]1CCC2=O` (stereo partly drawn) stands -46.2% (active); under `CN1C(=O)[C@]23SSC1(C)C(=O)N2[C@H]1Nc2ccccc2C1([C@@]12c4ccccc4N[C@@H]1N1C(=O)C4(C)SS[C@]1(C(=O)N4C)[C@H]2O)[C@@H]3O` (stereo partly drawn), -88.9% (active). For `COc1ccc(C2=CC(c3ccc(OC)c(OC)c3)c3c(c4ccccc4oc3=O)O2)cc1OC` (stereo not drawn), the growth was -8.37% (active).

As to `CC[C@H](C)[C@H]1O[C@]2(C=C[C@@H]1C)C[C@@H]1C[C@@H](C/C=C(\C)[C@@H](O[C@H]3C[C@H](OC)[C@@H](O[C@H]4C[C@H](OC)[C@@H](NC)[C@H](C)O4)[C@H](C)O3)[C@@H](C)/C=C/C=C3\CO[C@@H]4[C@H](O)C(C)=C[C@@H](C(=O)O1)[C@]34O)O2`, the growth is -68.8% (active). Under `CC(C)(C)OOC(=O)/C=C\C(=O)OOC(C)(C)C` stands 108%; under `Cc1cc(-c2nc3cc(F)ccc3[se]2)cc(F)c1N`, -39% (active). Consider `Cc1cc(C)cc(Nc2nc3c(s2)CC[C@@]2(C)C3=CC[C@@H]3[C@@H]2CC[C@]2(C)C(=O)CC[C@@H]32)c1`, for which the growth was 57.9%. Under `O=C1OCCC1Br` (stereo not drawn) stands 106%. Consider `C1CCC([PH+](C2CCCCC2)C2CCCCC2[PH+](C2CCCCC2)C2CCCCC2)CC1.O=C(C1[CH-]CCCC1)C1CCCC[N-]1.[Au]` (stereo not drawn), for which the growth was -40.3% (active). The same measure for `CC1(C)CN=C(NN=C(/C=C/c2ccc(C(F)(F)F)cc2)/C=C/c2ccc(C(F)(F)F)cc2)NC1`: -84% (active). Regarding `N#[N+]c1nc2nc(N)[nH]c(=O)c2[nH]1`, the growth is 100%. For `CC(C)OC(=O)[C@H](C)NP(=O)(Oc1ccccc1)C1CCCN(O)C1=O` (stereo partly drawn), the growth is 96.9%. Under `COc1cc2c(cc1OC)CN(C)C(C)C2` (stereo not drawn) stands 97.9%; under `N#CCc1ccccc1`, 101%. On to `C[C@]12CCc3sc(Nc4ccc(OC(F)(F)F)cc4)nc3C1=CC[C@@H]1[C@@H]2CC[C@]2(C)C(=O)CC[C@@H]12`, for which the growth was 69.1%. Take `O=C(Nc1ccc([N+](=O)[O-])cc1)C(Cl)(Cl)Cl`: the growth is 96.5%.

Consider `COC(=O)CCP(CCC(=O)OC)c1ccccc1`, for which the growth is 105%.

As to `C[C@]12CCC(=O)C[C@@H]1CC[C@@H]1[C@@H]2CC[C@]2(C)[C@@H](OC(=O)N(CCCl)N=O)CC[C@@H]12`, the growth is -45.8% (active). Under `C/C(=N/OC(=O)N(C)C)c1ccc(Cl)cc1Cl` stands 114%; under `CN(C)CC(C(=O)Cc1ccccc1)c1ccccc1` (stereo not drawn), -29.8% (active).

With `Cc1cccc(N(C)c2cccc3c2C(=O)[Se]C3)c1C`, the growth is 16.9%.

Regarding `Oc1ccccc1C=NCCN=Cc1ccccc1O.[Fe]`, the growth is 64.3%. The same measure for `CC[C@H](C)[C@H](NC(=O)C12C3C4C1C1C2C3C41NC)C(=O)N(C)[C@H](C[C@@H](OC(C)=O)c1nc(C(=O)N[C@@H](Cc2ccccc2)C[C@H](C)C(=O)OC)cs1)C(C)C` (stereo partly drawn): 1.25% (active).

Turning to `COc1ccc(C(=O)c2ccc([As]=O)cc2)cc1` (stereo not drawn), the growth is -74.8% (active).

Regarding `N#[N+]c1cnc([O-])[nH]c1=O`, the growth is 88.4%.

Consider `CC(=O)O[C@@H]1C[C@H]2O[C@@H]3C=C(C)CC[C@]3(C)[C@]1(C)[C@]21CO1`, for which the growth was 39.3%. The same measure for `Cc1ccc(CNc2nc3ccc(OC/C(=C/F)CN)cc3o2)cn1`: 109%; for `C[C@]12CCc3sc(-c4ccccc4O)nc3C1=CC[C@@H]1[C@@H]2CC[C@]2(C)C(=O)CC[C@@H]12`: 106%.
